Compound activity from PubChem BioAssay.
A selection: hits, their analogues and other compounds. The true share with any hit is near 2.2%.
PPC-1+TRAIL kill: PPC-1 cancer cell killing with TRAIL present; cell killing (% activity), % at 4 µM or 5 µM; PPC-1 cells + TRAIL, ATPLite viability luminescence; actives 0.41% (n = 220,000);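 active = cell killing above 50% in the first pass at 4 µM, then a duplicate retest at 5 µM averaging 50% or more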
CF NFkB inh: inhibitors of cystic fibrosis induced NF-kB. KKLEB NF-kB-GFP reporter, PAF-induced, GFP fluorescence overnight. inhibition, % at 5 µM. actives 0.86% (n = 360,000). AID 588850;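 active = at least 50% inhibition at 5 µM, scaled per plate between neutral and stimulator controls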;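 note: PAF is a Pseudomonas aeruginosa culture filtrate used as stimulus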
iPSC survival up: hiPSC single-cell survival enhancement | ATPlite luminescence; 100% = ROCK inhibitor wells, 0% = DMSO | actives 0.044% (n = 360,000) | survival enhancement, % at 20 µM; in the data active = survival enhancement above about 18%;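 note: cells exposed to compounds for 16 hours before the ATP read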
KKLEB tox: reduces viability of KKLEB cystic fibrosis airway cells. KKLEB CF airway cells viability, ATPlite luminescence, overnight; hits give low values; cells stimulated with P. aeruginosa culture filtrate. activity change (cytotoxicity), % at 5 µM. actives 0.36% (n = 360,000);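 active = corrected activity change at or below -50% at 5 µM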
HIF-2a block: HIF-2a inhibition. actives 0.72% (n = 360,000). 786-0 RCC cells HIF-2a reporter, luciferase luminescence, overnight. inhibition, % at 18.8 µM. AID 624352;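 active = inhibition of the luminescence signal of 40% or more relative to plate controls, in a single-dose primary screen at 18.75 µM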
C8 TRAIL sens: sensitizes caspase-8 expressing cells to TRAIL. NB7+C8 cells + TRAIL, ATPlite viability luminescence. inhibition (viability loss, TRAIL sensitization), % at 10 µM. actives 1% (n = 360,000). AID 624354;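 active = compounds causing at least 50% loss of cell viability in the single-dose screen, relative to plate controls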
CF NFkB inh conf: confirmation of cystic fibrosis induced NF-kB inhibitors. shares compounds with CF NFkB inh. KKLEB CF airway cells, PAF-induced NF-kB-GFP fluorescence, overnight. inhibition, % at 5 µM. actives 64% (n = 1,300). AID 602472; in the data active = inhibition above about 40%;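 note: stimulus PAF is a Pseudomonas aeruginosa filtrate and not platelet activating factor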
Each line names hits and unclear results; the compound was inactive in the other large screens (follow-up assays come after a bar, where shown); ! = not confirmed by another sample.

COc1ccc(/C=C/C(=O)c2ccc([N+](=O)[O-])o2)cc1	CF NFkB inh 51, C8 TRAIL sens 51 (no result: PPC-1+TRAIL kill) | CF NFkB inh conf inactive
O=C(Nc1ccccc1)Nc1ncc([N+](=O)[O-])s1	CF NFkB inh 57, C8 TRAIL sens 55 | CF NFkB inh conf 87
Cc1ccc(C(=O)N2CCN(c3ccc([N+](=O)[O-])cc3)CC2)o1	none (no result: PPC-1+TRAIL kill)
Nc1ncnc(Sc2ccc(Cl)cc2)c1[N+](=O)[O-]	CF NFkB inh 64.0 | CF NFkB inh conf 61.8
Cc1ccc2nc(-c3ccncc3)c(Nc3ccccc3)n2c1	none
Cc1ccc(S(=O)(=O)N2CCOC2CNC(=O)C(=O)NCCCN2CCOCC2)cc1 (configuration not stated)	none (no result: PPC-1+TRAIL kill)
COc1ccc(-c2cn[nH]c2C)cc1	CF NFkB inh 53 | CF NFkB inh conf inactive
COc1ccc(NC(=O)NNC(=O)COc2ccc3cc(Br)ccc3c2)c(OC)c1	CF NFkB inh 52 (no result: PPC-1+TRAIL kill) | CF NFkB inh conf inactive
Oc1ccc(C[C@H]2CNC(=S)N2CC2CCCN2C[C@H](Cc2ccc(O)cc2)N2C[C@H](Cc3ccc(O)cc3)N(CC3CCCCC3)C2=S)cc1 (some centres not stated)	CF NFkB inh 59 (no result: PPC-1+TRAIL kill) | CF NFkB inh conf 59
O=C(NN1C(=O)NC2(CCCCC2)C1=O)c1ccc(Cl)c(Cl)c1	none (no result: PPC-1+TRAIL kill)
CC(c1ccccc1)N1C(=O)c2ccc(C(=O)Nc3ccc(Br)cc3C(=O)O)cc2C1=O (configuration not stated)	CF NFkB inh 59.7 (no result: PPC-1+TRAIL kill) | CF NFkB inh conf 44.4
O=C(NCc1ccccc1)N[C@@H](Cc1ccccc1)C(=O)O	none
Cc1ccc(CN2C(=O)CSC2c2ccc(F)cc2)cc1 (configuration not stated)	none (no result: PPC-1+TRAIL kill)
C[C@@H](NC(=O)c1ncn2c1c(=O)[nH]c1cccnc12)c1ccccc1	none (no result: PPC-1+TRAIL kill)
CC(C)(C)NC(=O)C(c1ccc(O)cc1)N(C(=O)Cn1nnc(-c2ccc(F)cc2)n1)c1ccccc1F (configuration not stated)	none
CCC(C(=O)OCc1csc(CC(=O)Nc2ccccc2C)n1)c1ccccc1 (configuration not stated)	none (no result: PPC-1+TRAIL kill)
Nc1cccc2c1C(=O)N(C(=O)/C=C/c1cccc(Br)c1)C2=O	CF NFkB inh 56.2 | CF NFkB inh conf inactive
CCOc1ccc(CNC(=O)c2cccc(NC(=O)C3=C(C)OCCS3)c2)cc1	none (no result: PPC-1+TRAIL kill)
COc1ccccc1NC(=O)CC12CC3CC(CC(Br)(C3)C1)C2	none (no result: PPC-1+TRAIL kill)
Cc1ccc2c(c1)C(=O)C(=O)N2Cc1ccc(Cl)cc1	CF NFkB inh 54 (no result: PPC-1+TRAIL kill) | CF NFkB inh conf inactive
CCCCNc1c(-c2cccc(-c3ccc(OC)cc3)c2)nc2ccc(C)cn12	CF NFkB inh 68 (no result: PPC-1+TRAIL kill) | CF NFkB inh conf 91
COc1ccccc1NC(=O)CSc1nnc(CCNC(=O)c2ccc(C)cc2)n1C	none
CC(C)C[C@@H]1NC(=O)[C@H](Cc2ccccc2)N(C)C(=O)[C@H](C)NC(=O)c2ccccc2NC(=O)[C@H](Cc2ccc(O)cc2)N(C)C1=O	CF NFkB inh 82.1 | CF NFkB inh conf 94.2
Cc1nnc(Sc2nc3ccccc3o2)c2ccccc12	CF NFkB inh 55.2 | CF NFkB inh conf 52.1
COc1cccc(/C=N/NC(=O)Cn2nc(C)c([N+](=O)[O-])c2C)c1O	none
CC(=O)Oc1ccc(N(C(C)=O)S(=O)(=O)c2ccc(Cl)cc2)c2ccccc12	CF NFkB inh 86 (no result: PPC-1+TRAIL kill) | CF NFkB inh conf 70
CN(C)CC/C=C1/c2ccccc2CS(=O)(=O)c2ccccc21	none (no result: PPC-1+TRAIL kill)
COc1ccc(-c2nc(NC(=O)c3ccc(OCC(=O)Nc4ccc(F)cc4)c(OC)c3)sc2C)cc1	CF NFkB inh 54.3 | CF NFkB inh conf 72.0
COc1ccc(C(C(=O)NC2CCCC2)N(C(=O)c2snc(-c3ccc(F)cc3)c2N)c2ccc(OC)cc2)cc1 (configuration not stated)	none
CC(=O)Nc1cccc(NC(=O)c2cc(-c3cccnc3)nc3ccc(Br)cc23)c1	CF NFkB inh 83.6 | CF NFkB inh conf 57.1
COc1ccc(-n2nc(C(=O)NCC(=O)Nc3cc(OC)c(OC)c(OC)c3)c3ccccc3c2=O)cc1Cl	CF NFkB inh 79 (no result: PPC-1+TRAIL kill) | CF NFkB inh conf 101
Cc1cccc(NC(=O)c2nc[nH]c2C(=O)NCCCCNC(=O)c2[nH]cnc2C(=O)Nc2cccc(C)c2)c1	CF NFkB inh 56 (no result: PPC-1+TRAIL kill) | CF NFkB inh conf inactive
COc1cc(/C=C/C(=O)N2C(=O)c3cccc(N)c3C2=O)cc(OC)c1OC	CF NFkB inh 64 | CF NFkB inh conf inactive
COc1cc(NC(=O)c2csc(-c3ccncc3)n2)cc(C(=O)Nc2cccc(C(F)(F)F)c2)c1	CF NFkB inh 56.9! | CF NFkB inh conf 71.1
O=[N+]([O-])c1ccc(NN=Cc2cccc3ccccc23)nc1	none (no result: PPC-1+TRAIL kill)
COCCN=C1NN=C(c2cc(C)n(CC3CCCO3)c2C)CS1 (configuration not stated)	none
Cc1cccc(N2CCN(C(=O)C3CCN(S(=O)(=O)c4c(C)noc4C)CC3)CC2)c1C	none (no result: PPC-1+TRAIL kill)
COc1cc(CCc2ccccc2)c(C(=O)O)c(O)c1C/C=C(/C)CCC=C(C)C	CF NFkB inh 60 (no result: PPC-1+TRAIL kill) | CF NFkB inh conf 71
CN(Cc1ccno1)C(=O)CC1C(=O)NCCN1CC(c1ccccc1)c1ccccc1 (configuration not stated)	none
C[C@@H]1CN([C@@H](C)CO)C(=O)c2cc(Br)cnc2O[C@@H]1CN(C)C(=O)CN(C)C	none (no result: PPC-1+TRAIL kill)
Nc1ccn(C2CSC(CO)O2)c(=O)n1 (configuration not stated)	none (no result: PPC-1+TRAIL kill, CF NFkB inh, KKLEB tox)
C[C@@H]1C[C@H]2[C@@H]3C[C@H](F)C4=CC(=O)C=C[C@]4(C)[C@@]3(F)[C@@H](O)C[C@]2(C)[C@@]1(O)C(=O)CO	CF NFkB inh 78 | CF NFkB inh conf inactive
Cc1cccc(NC(=O)c2nc[nH]c2C(=O)NCCCCCCNC(=O)c2[nH]cnc2C(=O)Nc2cccc(C)c2)c1	none (no result: PPC-1+TRAIL kill)
COc1ccccc1N1CCN(C(=O)c2ccc3c(Cl)c4c(nc3c2)CCCC4)CC1	CF NFkB inh 53 | CF NFkB inh conf inactive
COc1cc(C(=O)N2CCN(S(=O)(=O)c3cccc(F)c3)CC2)ccc1OCC(=O)N1CCOCC1	none (no result: PPC-1+TRAIL kill)
Nc1ncnc(Sc2ccccc2)c1[N+](=O)[O-]	CF NFkB inh 51.6 | CF NFkB inh conf inactive
